Drawing on ChEMBL document CHEMBL3988442, “University of Dundee, Small-Polar-MMV Screening Library” (2021), this text covers Percent Effect for 9 compounds.

Set-up in all cases: scale not given: direction of the effect not stated beside the values
For test [1], the target named is Protein translocase subunit SecA (Escherichia coli (strain K12)) (UniProt P10408). Put plainly: Assay to Identify E. coli SecA ATPase Inhibitors. It counts as functional. Particulars: 30 µM.
Test [2] has as its target T1, Ubiquitin-activating enzyme e1, putative (Leishmania donovani (strain BPK282A1)) (UniProt E9BSI1).
T1 sequence (whole entry): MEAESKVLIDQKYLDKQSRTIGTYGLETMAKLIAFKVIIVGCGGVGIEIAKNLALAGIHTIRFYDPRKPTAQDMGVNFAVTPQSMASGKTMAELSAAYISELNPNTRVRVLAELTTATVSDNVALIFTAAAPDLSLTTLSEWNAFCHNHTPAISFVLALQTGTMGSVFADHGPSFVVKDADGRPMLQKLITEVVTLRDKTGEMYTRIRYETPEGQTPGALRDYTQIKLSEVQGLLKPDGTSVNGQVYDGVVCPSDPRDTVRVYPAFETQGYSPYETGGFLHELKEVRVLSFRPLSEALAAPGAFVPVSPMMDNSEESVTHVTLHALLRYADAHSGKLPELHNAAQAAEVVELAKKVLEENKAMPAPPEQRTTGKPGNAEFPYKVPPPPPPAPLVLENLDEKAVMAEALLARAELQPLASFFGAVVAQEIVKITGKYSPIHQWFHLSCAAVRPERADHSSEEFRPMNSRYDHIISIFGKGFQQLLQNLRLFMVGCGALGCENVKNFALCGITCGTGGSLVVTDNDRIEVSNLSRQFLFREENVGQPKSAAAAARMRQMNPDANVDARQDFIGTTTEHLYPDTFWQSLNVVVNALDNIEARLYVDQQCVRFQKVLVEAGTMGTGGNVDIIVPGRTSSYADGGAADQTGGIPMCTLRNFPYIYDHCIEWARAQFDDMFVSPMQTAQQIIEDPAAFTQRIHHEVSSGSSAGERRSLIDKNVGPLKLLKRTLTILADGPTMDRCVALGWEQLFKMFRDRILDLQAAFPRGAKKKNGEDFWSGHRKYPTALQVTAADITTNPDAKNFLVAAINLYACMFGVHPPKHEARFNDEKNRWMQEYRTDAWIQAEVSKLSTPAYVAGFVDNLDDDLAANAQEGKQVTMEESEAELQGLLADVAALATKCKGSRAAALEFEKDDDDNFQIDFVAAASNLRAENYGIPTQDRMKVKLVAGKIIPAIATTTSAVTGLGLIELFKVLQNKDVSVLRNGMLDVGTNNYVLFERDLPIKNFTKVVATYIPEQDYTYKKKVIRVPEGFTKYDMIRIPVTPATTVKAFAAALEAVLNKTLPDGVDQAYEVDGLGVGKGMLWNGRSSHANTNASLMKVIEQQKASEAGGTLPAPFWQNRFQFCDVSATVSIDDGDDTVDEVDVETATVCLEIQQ
Put plainly: Leishmania donovani Ubiquitin Activating Enzyme (LdE1). It counts as functional. As to conditions: 30 µM.

Test [3] addresses AMP-activated protein kinase, AMPK (Homo sapiens) (UniProt P54646+O43741+P54619+Q9UGJ0+Q9Y478+Q13131+Q9UGI9). Put plainly: AMP-dependent Kinase enzyme assay. An in vitro enzyme assay that detects ADP turnover that is directly proportional to AMPK activity. This uses naive AMPK that is activated during the assay with MK-8722. It counts as functional. As to conditions: 30 µM.
Test [4] has as its target Sialic acid-binding Ig-like lectin 9 (Homo sapiens) (UniProt Q9Y336). Put plainly: Hs-Siglec9 ALPHAscreen SOP 20170721. Particulars: 10 µM. A general note: In Alpha technology, singlet oxygen from a donor bead excites a nearby acceptor bead.
In test [5] the test system is Trypanosoma cruzi. The experiment in a line: Trypanosoma cruzi phosphomannomutase and mannose-1-phosphate guanylyltransferase assay. Format: functional. Particulars: 10 µM.
In test [6] the target is T2, Arginase-2, mitochondrial (Homo sapiens) (UniProt P78540).
T2 sequence (whole entry): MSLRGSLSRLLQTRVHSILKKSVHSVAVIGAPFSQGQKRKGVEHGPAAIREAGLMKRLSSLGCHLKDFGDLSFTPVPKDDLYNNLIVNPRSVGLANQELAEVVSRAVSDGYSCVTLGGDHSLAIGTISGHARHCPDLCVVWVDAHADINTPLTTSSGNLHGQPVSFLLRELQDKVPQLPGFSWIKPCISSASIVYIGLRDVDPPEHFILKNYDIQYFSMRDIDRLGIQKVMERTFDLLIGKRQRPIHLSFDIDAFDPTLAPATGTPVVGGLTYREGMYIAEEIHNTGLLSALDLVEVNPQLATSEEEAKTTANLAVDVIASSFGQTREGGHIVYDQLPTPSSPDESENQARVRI
Put plainly: in vitro enzyme assay to detect the production of urea directly proportional to the activity of Arginase II. Further: in the data most compounds retested in dose-response had high values. It counts as functional. As to conditions: 33.3 µM.

Test [7] deals with T3, Proteasome subunit beta (Trypanosoma cruzi) (UniProt O96673).
T3 sequence (whole entry): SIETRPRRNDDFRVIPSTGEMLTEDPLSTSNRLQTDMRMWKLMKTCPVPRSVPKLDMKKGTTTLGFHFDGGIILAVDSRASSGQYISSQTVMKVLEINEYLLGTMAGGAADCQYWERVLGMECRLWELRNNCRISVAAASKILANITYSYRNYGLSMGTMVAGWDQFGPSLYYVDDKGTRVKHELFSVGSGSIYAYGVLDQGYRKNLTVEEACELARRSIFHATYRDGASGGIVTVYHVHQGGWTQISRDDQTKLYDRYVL
Put plainly: Trypanosoma cruzi proteasome chymotrypsin-like activity (TcProtChymo) assay. Further: in the data most compounds retested in dose-response had high values. It counts as functional. As to conditions: 9.37 µM.

The species named for test [8] is Homo sapiens. The experiment in a line: To identify inhibition of the IFN signalling (Jak-Stat) pathway via expression of an eGFP reporter gene under the control of an IFN-stimulated response element (ISRE) containing MxA promoter. Format: functional. Particulars: 30 µM. Background: In a reporter assay the amount or activity of a reporter protein is the signal.
For test [9], the target named is T4, Tyrosyl-tRNA synthetase, putative (Trypanosoma cruzi (strain CL Brener)) (UniProt Q4DSP6).
T4 sequence (whole entry): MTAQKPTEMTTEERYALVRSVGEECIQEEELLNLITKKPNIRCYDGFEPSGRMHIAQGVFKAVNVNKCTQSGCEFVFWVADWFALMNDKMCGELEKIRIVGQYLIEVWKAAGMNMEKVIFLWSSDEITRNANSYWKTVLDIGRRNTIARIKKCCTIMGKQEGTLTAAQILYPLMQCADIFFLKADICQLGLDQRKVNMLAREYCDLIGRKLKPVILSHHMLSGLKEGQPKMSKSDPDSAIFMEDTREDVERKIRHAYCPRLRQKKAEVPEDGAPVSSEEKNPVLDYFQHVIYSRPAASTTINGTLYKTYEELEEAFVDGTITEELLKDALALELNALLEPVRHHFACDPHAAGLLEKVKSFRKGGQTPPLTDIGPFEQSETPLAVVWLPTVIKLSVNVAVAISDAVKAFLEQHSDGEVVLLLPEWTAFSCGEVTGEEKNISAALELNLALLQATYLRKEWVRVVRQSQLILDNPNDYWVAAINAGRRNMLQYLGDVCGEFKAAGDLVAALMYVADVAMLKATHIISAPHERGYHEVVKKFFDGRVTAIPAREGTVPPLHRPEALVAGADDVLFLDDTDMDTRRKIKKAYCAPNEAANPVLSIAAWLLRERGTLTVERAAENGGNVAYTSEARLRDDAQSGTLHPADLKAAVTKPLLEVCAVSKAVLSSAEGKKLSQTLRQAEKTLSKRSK
The experiment in a line: Trypanosoma cruzi tyrosyl tRNA synthetase (TcYRS) _High Tyrosine SOP. Further: in the data most compounds retested in dose-response had high values. Format: functional. As to conditions: 30 µM.

The target of test [10] is T4, Tyrosyl-tRNA synthetase, putative (Trypanosoma cruzi (strain CL Brener)). The experiment in a line: Trypanosoma cruzi tyrosyl tRNA synthetase (TcYRS) SOP. It counts as functional. Particulars: 30 µM.
Test [11] has as its target Chromo domain-containing protein 1 (Saccharomyces cerevisiae (strain ATCC 204508 / S288c) (Baker's yeast)) (UniProt P32657). The experiment in a line: ScCHD-1 Enzyme Inhibition Assay. Further: in the data most compounds retested in dose-response had high values. As to conditions: 30 µM. It counts as functional.

For part of these data: Results with a measured potency or affinity are listed apart.

Chromo domain-containing protein 1 (Saccharomyces cerevisiae (strain ATCC 204508 / S288c) (Baker's yeast)), sequence (P32657 whole entry, the tested form may be a part): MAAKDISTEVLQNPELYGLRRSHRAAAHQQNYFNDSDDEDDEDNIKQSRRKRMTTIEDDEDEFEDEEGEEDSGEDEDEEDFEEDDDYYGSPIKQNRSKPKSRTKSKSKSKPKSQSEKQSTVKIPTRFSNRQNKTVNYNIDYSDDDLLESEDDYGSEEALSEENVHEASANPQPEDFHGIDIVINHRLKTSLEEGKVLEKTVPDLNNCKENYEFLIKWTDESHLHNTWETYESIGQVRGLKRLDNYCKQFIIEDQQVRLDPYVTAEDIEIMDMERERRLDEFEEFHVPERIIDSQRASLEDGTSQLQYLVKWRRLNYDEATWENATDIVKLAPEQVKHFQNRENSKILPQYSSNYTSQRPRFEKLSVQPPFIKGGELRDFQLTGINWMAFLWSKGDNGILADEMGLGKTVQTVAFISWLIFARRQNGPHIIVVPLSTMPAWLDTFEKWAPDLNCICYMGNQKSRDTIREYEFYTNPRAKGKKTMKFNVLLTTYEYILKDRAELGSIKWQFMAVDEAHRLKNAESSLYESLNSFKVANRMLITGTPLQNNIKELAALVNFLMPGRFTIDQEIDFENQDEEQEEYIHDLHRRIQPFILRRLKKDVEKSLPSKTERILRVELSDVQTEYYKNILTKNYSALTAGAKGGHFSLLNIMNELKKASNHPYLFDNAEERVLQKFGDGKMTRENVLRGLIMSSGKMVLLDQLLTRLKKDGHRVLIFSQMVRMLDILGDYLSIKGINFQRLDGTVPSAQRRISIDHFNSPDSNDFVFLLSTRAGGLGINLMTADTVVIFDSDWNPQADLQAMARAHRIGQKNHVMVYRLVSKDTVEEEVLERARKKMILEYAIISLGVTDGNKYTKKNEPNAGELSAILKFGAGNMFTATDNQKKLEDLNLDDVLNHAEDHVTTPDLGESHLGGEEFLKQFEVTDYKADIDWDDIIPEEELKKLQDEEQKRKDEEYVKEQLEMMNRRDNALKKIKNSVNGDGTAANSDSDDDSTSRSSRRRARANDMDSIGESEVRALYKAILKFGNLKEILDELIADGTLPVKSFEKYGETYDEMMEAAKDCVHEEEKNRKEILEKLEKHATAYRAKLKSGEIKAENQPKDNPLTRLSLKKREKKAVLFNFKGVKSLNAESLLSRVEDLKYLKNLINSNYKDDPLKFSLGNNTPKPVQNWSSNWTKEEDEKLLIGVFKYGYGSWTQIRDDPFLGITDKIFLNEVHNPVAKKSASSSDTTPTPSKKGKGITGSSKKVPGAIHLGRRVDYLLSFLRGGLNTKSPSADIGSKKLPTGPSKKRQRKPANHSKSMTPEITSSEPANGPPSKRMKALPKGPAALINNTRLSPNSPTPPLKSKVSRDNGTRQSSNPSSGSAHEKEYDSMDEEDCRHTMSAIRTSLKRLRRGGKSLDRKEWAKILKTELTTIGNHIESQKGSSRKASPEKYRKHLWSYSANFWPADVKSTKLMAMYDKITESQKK
Protein translocase subunit SecA (Escherichia coli (strain K12)), sequence (P10408 whole entry): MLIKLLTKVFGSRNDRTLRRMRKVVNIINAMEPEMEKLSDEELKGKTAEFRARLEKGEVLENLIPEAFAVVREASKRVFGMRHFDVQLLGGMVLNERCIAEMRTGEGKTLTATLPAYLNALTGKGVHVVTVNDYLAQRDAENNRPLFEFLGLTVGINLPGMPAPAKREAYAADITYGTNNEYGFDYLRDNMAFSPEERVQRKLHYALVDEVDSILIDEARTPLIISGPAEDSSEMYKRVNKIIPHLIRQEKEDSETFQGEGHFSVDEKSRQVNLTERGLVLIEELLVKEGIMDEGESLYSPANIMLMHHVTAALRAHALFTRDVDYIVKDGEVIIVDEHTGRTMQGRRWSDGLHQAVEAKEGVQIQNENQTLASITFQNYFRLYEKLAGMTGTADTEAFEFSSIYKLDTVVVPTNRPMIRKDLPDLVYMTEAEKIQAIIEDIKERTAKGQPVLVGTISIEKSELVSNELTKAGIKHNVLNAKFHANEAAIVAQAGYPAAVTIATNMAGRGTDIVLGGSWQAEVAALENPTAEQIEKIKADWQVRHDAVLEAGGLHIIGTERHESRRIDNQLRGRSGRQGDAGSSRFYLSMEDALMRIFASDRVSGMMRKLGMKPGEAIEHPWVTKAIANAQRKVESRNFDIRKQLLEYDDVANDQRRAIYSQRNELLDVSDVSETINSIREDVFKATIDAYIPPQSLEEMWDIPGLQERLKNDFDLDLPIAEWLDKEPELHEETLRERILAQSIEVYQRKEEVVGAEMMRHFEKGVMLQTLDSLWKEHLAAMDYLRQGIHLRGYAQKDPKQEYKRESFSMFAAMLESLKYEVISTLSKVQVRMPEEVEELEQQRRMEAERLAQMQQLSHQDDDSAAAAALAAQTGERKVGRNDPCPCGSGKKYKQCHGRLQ
Sialic acid-binding Ig-like lectin 9 (Homo sapiens), sequence (Q9Y336 whole entry): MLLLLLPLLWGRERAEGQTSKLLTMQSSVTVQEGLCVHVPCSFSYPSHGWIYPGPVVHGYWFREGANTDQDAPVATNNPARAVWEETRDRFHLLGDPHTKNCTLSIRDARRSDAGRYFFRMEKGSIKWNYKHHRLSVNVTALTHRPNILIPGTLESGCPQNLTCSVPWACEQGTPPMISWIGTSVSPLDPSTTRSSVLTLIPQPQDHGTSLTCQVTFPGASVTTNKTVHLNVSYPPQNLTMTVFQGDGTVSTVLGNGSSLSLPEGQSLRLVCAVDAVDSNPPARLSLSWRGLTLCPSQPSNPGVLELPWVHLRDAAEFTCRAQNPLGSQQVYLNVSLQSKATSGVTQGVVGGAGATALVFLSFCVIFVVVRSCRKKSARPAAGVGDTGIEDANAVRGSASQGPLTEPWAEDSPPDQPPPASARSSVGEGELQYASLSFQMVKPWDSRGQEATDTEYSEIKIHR

For `CC1COCCN1Cc1nc(-c2cccc(Br)c2)no1` (centres undefined), the Percent Effect is -3.43% in test [1]; 13.5% in test [2]; 7.49% in test [3]; 1.61% in [4]; -8.4% in [5]; 2% in [6]. Besides, the Percent Effect is 17.7% in [7]; 24.7% in test [8]; 0.493% in [9]; 1.24% in test [10]; -8.7% in test [11].
In the case of `O=C(O)C(c1ccc2c(c1)OCO2)N1CCC(C(=O)N2CCCC2)CC1` (centres undefined), the Percent Effect in test [1] was -6.55%; in test [2], 0%; in test [3], -3.95%; in test [4] it was 1.83%; in test [5] it was -5.36%; in test [6] it was -1.56%. Also, the Percent Effect in [7] was 4.18%; in [8], 2.87%; in test [9], 4.92%; in [10], 3.7%; in test [11], -5.45%.
With `OCC1CCCN1c1cc(N2CCN(c3ccccn3)CC2)ncn1` (centres undefined), the Percent Effect in test [1] was -1.51%; in test [2], 2.6%; in [3], 5.09%; in [4] it was 12.8%; in test [5] it was -1.27%; in [6], 3.58%. For the same compound, the Percent Effect was 0.889% in test [7]; 13.3% in [8]; 5.71% in test [9]; 7.06% in test [10]; -17.6% in [11].
Take `O=C(c1ccc(-n2ccnc2)nc1)N1CCCC(n2cccn2)C1` (centres undefined): the Percent Effect is -0.548% in test [1]; 7.89% in [2]; -2.37% in test [3]; 3.05% in test [4]; -2.63% in [5]; 7.28% in test [6]. The Percent Effect was -0.501% in [7]; 15.7% in test [8]; 5.39% in test [9]; 9.76% in test [10]; 0.587% in test [11].
Turning to `CCOCC(=O)N1CCC(Oc2ccc(Cl)cn2)CC1`, the Percent Effect in test [1] is -0.654%; in test [2] it was 7.79%; in [3] it was 2.32%; in [4], 8.91%; in test [5], -0.888%; in test [6], 4.52%. Moreover, the Percent Effect in [7] was 25.9%; in [8], 21.4%; in [9], 8.47%; in test [10], 8.97%; in test [11], -8.06%.
For `NCC1Cn2nnc(-c3cccc(F)c3)c2CO1` (centres undefined), the Percent Effect is -1.49% in test [1]; -20.8% in test [2]; 2.11% in [3]; 0.572% in test [4]; 8.75% in test [5]; -1.38% in test [6]. Also, the Percent Effect in test [7] was 7.99%; in test [8], -8.6%; in [9], 3.23%; in test [10], 3.7%; in [11], -4.31%.
As to `Cn1cc(CNCCOc2ccc(F)c(F)c2)c(-c2cccnc2)n1`, the Percent Effect is -6.54% in [1]; 5.41% in test [2]; -6.5% in [3]; 20.6% in [4]; 1.47% in test [5]; 0.744% in [6]. Moreover, the Percent Effect in test [7] was 5.41%; in test [8], 7.57%; in test [9], 4.3%; in test [10], 8.64%; in test [11] it was -3.29%.
Take `Cc1cccn2c(=O)cc(CN3CCCCC3Cn3cncn3)nc12` (centres undefined): the Percent Effect is -9.82% in test [1]; -2.7% in test [2]; -1.37% in test [3]; -1.48% in test [4]; -4.2% in test [5]; -1.74% in [6]. In addition, the Percent Effect in test [7] was 9.53%; in test [8] it was -10.4%; in test [9], -1.07%; in [10], -6.17%; in test [11], -6.48%.
On to `COCC(=O)N(C)Cc1ccc(Cl)c(Cl)c1`, for which the Percent Effect is -4.08% in test [1]; -2.63% in [2]; 8.5% in test [3]; 7.96% in test [4]; -3.21% in [5]; -5.92% in test [6]. For the same compound, the Percent Effect in test [7] was 21.2%; in test [8], 10.7%; in test [9], 0%; in test [10], 2.6%; in test [11], -8.73%.
